These results are taken from PubChem BioAssay (EPA / NIEHS).

Molecules are shown by their SMILES. Several values for one entry are separate records, joined by “and”; a condition that tells them apart may be missing. Identical values can stand only once. A structure can be active in one record and inactive in another. Activity calls are given as the source filed them. How the source made its calls: active means hit-call score of the fitted dose curve at least 0.9, where 1 is the maximum; inactive means score below 0.9.

Experiment [1] concerns the target Bile acid receptor (Homo sapiens) (UniProt Q96RI1). In words: ATG_IR1_CIS: Attagene CIS-FACTORIAL HepG2 Assay for human Nuclear Receptor Subfamily 1 Group H Member 4 (NR1H4), IR1 submotif (AID 2282946). The settings on record: IR1 reporter transcription, actives raise or lower the signal. In outline:
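Cells (human HepG2) carry transiently transfected cis-promoter reporter transcription units. Compounds are incubated 24 h, total RNA is reverse-transcribed and amplified, and labelled fragments are resolved by capillary electrophoresis. Curves use DMSO as baseline.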

A short description of experiment [2]: ATG_GRE_CIS: Attagene CIS-FACTORIAL HepG2 Assay for human Glucocorticoid Response Elements (GRE) (AID 2282947). The following applies: HepG2 GRE cis-reporter, Attagene multiplex mRNA; actives raise or lower the signal. The procedure, abridged:
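Assay uses human hepatoma HepG2 cells transfected with cis-promoter reporter units, exposed 24 h. mRNA from reporters detected by RT-PCR plus capillary electrophoresis; DMSO serves as negative control and baseline.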

Experiment [3] in a line: ATG_ISRE_CIS: Attagene CIS-FACTORIAL HepG2 Assay for human Interferon Regulatory Factor 1 (IRF1) binding to an Interferon-Stimulated Response Element (ISRE) (AID 2282948). The following applies: HepG2 ISRE cis-reporter (Attagene), mRNA transcription readout; actives raise or lower the signal. The procedure, abridged: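 Transfected HepG2 (multiple reporter transcription units, cis elements) dosed 24 h. RNA → oligo(dT) RT → PCR → 6-FAM primer extension → HpaI → CE. DMSO = negative control/baseline.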

Experiment [4] can be described thus: ATG_M_32_CIS: Attagene CIS-FACTORIAL HepG2 Assay for M32 Transcription Factor (Internal Marker) (AID 2282949).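 Further: background control marker of the multiplexed CIS panel rather than a real target.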 The settings on record: HepG2 Attagene cis-factorial M32 reporter, mRNA; actives raise or lower the signal. In outline:
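Following 24 h chemical exposure of HepG2 cells transiently expressing cis-promoter reporter constructs, reporter transcript levels were determined by RT-PCR with fluorescent labelling and capillary electrophoresis, then fitted bidirectionally against DMSO.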

Experiment [5] in a line: ATG_M_06_CIS: Attagene CIS-FACTORIAL HepG2 Assay for M06 Transcription Factor (Internal Marker) (AID 2282950). The following applies: HepG2 Attagene CIS-FACTORIAL M06 internal marker reporter; actives raise or lower the signal. In outline:
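Read-out is fluorescence of labelled reporter cDNA fragments resolved by capillary electrophoresis after RT-PCR. Cells: HepG2 carrying transfected cis-promoter reporter units, treated 24 h. Gain or loss of signal fitted relative to DMSO.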

Experiment [6] deals with Hypoxia-inducible factor 1-alpha (Homo sapiens) (UniProt Q16665). In words: ATG_HIF1a_CIS: Attagene CIS-FACTORIAL HepG2 Assay for human Hypoxia Inducible Factor 1 (HIF1A) (AID 2282951). The following applies: HepG2 Attagene cis-factorial HIF1a reporter transcription; actives raise or lower the signal. In outline:
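Endogenous-TF cis reporter readout, human HepG2 cells, 24 h incubation; mRNA detected via RT-PCR and capillary electrophoresis fluorescence; DMSO-normalised bidirectional fitting.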

Experiment [7] addresses Hepatocyte nuclear factor 6 (Homo sapiens) (UniProt Q9UBC0). In words: ATG_HNF6_CIS: Attagene CIS-FACTORIAL HepG2 Assay for human Hepatocyte Nuclear Factor 6 (HNF6) (AID 2282952). The following applies: HepG2 Attagene cis-factorial HNF6 reporter transcription; actives raise or lower the signal. In outline: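 Multiplexed mRNA reporter assay in transfected HepG2; 24 h dosing; RT-PCR plus capillary electrophoresis fluorescence; DMSO-referenced bidirectional curve fitting.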

Experiment [8] concerns the target Heat shock factor protein 1 (Homo sapiens) (UniProt Q00613). The experiment in a line: ATG_HSE_CIS: Attagene CIS-FACTORIAL HepG2 Assay for human Heat Shock Transcription Factor 1 (HSE) (AID 2282953). The settings on record: HepG2 HSE cis-reporter, Attagene RNA transcription; actives raise or lower the signal. The procedure, abridged:
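HepG2, transient MRTU transfection, cis-promoter reporters (endogenous TF activity). 24 h compound. RNA → oligo(dT) RT → PCR → 6-FAM primer extension → HpaI cut → CE. Bidirectional fit vs DMSO.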

A short description of experiment [9]: ATG_MRE_CIS: Attagene CIS-FACTORIAL HepG2 Assay for human Metal Responsive Element (MRE) (AID 2282954). The settings on record: HepG2 MRE cis-reporter transcription, Attagene multiplex; actives raise or lower the signal. The procedure, abridged:
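After a 24 h chemical exposure, transiently transfected HepG2 cells yield RNA whose reporter sequences are amplified, FAM-labelled and sized by capillary electrophoresis. Curves are fitted bidirectionally relative to DMSO.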

Experiment [10] can be described thus: ATG_PBREM_CIS: Attagene CIS-FACTORIAL HepG2 Assay for human Phenobarbital-responsive Enhancer Module (PBREM) (AID 2282955). The settings on record: HepG2 PBREM cis-reporter, Attagene multiplexed transcription; actives raise or lower the signal. In outline: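 Readout: reporter mRNA, fluorescent RT-PCR fragments separated by capillary electrophoresis. System: HepG2 transiently transfected with cis-regulated reporter units. Exposure: 24 h. Analysis: bidirectional, DMSO baseline.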

Hypoxia-inducible factor 1-alpha (Homo sapiens), sequence (Q16665 whole entry, looked up): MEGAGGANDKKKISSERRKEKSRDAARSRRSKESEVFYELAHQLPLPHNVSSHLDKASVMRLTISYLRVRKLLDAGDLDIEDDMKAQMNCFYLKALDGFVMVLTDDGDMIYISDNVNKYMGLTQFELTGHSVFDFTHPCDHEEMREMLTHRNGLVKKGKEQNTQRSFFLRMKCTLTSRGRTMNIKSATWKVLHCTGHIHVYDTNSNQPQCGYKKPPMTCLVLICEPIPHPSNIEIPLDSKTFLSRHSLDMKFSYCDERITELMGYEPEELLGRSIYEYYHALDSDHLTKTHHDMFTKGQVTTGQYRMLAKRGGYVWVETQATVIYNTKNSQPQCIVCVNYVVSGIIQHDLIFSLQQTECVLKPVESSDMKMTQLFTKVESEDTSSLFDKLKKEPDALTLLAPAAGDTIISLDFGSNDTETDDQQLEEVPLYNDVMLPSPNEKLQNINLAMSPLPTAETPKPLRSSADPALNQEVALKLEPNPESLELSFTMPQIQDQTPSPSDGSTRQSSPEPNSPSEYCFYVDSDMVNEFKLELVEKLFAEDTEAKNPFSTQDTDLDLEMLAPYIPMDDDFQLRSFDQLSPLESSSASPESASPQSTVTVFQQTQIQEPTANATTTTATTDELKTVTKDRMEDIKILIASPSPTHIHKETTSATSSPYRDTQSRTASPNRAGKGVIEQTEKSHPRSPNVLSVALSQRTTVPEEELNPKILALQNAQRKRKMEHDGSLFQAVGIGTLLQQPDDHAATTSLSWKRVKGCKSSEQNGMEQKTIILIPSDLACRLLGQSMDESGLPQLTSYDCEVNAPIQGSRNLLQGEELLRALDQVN
Bile acid receptor (Homo sapiens), sequence (Q96RI1 whole entry, looked up, the tested form may be a part): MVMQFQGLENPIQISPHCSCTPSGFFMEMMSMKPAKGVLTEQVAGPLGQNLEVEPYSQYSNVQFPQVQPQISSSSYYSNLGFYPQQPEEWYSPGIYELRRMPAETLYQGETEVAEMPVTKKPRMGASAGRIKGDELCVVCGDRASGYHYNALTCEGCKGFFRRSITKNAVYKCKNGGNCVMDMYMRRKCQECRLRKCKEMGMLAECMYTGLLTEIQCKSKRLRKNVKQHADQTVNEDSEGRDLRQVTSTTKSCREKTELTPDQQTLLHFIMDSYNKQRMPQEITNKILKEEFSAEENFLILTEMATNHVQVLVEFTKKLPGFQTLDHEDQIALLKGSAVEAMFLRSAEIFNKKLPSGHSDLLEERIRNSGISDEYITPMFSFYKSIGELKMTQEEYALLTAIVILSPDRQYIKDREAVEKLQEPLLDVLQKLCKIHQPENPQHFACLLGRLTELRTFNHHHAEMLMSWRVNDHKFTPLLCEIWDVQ
Hepatocyte nuclear factor 6 (Homo sapiens), sequence (Q9UBC0 whole entry, looked up): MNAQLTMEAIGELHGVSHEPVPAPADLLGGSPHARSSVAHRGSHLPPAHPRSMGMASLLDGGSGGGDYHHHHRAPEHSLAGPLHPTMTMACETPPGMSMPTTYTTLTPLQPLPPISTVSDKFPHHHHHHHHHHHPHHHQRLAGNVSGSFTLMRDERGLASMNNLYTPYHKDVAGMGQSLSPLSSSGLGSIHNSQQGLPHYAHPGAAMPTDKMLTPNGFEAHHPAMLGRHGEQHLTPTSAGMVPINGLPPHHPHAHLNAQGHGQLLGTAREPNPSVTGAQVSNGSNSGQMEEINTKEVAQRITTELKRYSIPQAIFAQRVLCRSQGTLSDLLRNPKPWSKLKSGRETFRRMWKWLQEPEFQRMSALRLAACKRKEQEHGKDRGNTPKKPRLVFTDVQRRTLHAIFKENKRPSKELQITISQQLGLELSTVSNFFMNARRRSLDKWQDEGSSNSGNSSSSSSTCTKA
Heat shock factor protein 1 (Homo sapiens), sequence (Q00613 whole entry, looked up): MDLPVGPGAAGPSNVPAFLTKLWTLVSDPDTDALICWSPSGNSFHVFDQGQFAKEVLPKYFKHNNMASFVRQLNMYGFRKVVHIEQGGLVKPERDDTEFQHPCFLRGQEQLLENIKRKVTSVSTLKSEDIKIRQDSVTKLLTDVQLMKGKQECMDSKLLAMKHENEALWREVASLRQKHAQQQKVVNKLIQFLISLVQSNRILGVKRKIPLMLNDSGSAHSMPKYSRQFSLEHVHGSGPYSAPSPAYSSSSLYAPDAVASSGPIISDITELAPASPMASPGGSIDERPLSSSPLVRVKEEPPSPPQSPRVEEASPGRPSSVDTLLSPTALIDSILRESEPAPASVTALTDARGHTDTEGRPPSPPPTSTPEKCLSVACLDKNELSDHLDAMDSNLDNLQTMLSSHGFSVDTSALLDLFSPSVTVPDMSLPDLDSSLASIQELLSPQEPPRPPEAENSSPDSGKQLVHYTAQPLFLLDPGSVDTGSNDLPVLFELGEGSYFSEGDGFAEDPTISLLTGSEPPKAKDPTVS

With `CCCCOCCOC(C)=O`, the result in experiment [1], in [2], in experiment [3], in experiment [4], in experiment [5] and in experiment [6] was inactive. Also, the compound was called inactive in experiment [7], in experiment [8], in [9] and in experiment [10].

With `COS(=O)(=O)c1ccc(C)cc1`, the compound was classed as inactive in [1], in [2], in [3], in experiment [4], in experiment [5] and in experiment [6]. For the same compound, the compound was called inactive in [8] and in [9].

On to `CCC(C)(C)c1ccc(O)c(C(C)(C)CC)c1`, for which the AC50 in [1] was 5.81 µM (active). Also, the call in [2], in experiment [3], in [4], in experiment [5], in experiment [6] and in experiment [7] was inactive. Moreover, the compound was classed as inactive in [8], in experiment [9] and in experiment [10].

Take `O=C1C2(Cl)C3(Cl)C4(Cl)C(Cl)(Cl)C5(Cl)C3(Cl)C1(Cl)C5(Cl)C24Cl` (centres undefined): the AC50 was 7.38 µM (active) in [1]; 5.27 µM (active) in [2]; 11.1 µM (active) in [7]; 16.7 µM (active) in experiment [8]; 3.57 µM (active) and 16.2 µM (active) in [9]; 16 µM (active) in experiment [10]. The result in experiment [1], in experiment [2], in [4], in experiment [5], in experiment [6] and in [7] was inactive. The compound was called inactive in experiment [8], in experiment [9] and in experiment [10].

For the compound `CC(C)(OO)c1ccccc1`, the outcome in experiment [1], in experiment [2], in experiment [3], in experiment [4], in experiment [5] and in experiment [6] was inactive. Moreover, the compound was classed as inactive in experiment [7], in experiment [8], in experiment [9] and in experiment [10].

Regarding `CC(=[OH+])/C=C(/C)[O-].CC(=[OH+])/C=C(/C)[O-].CC(=[OH+])/C=C(/C)[O-].[Al]`, the outcome in [1], in [2], in [3], in [4], in experiment [5] and in experiment [6] was inactive. Moreover, the outcome in [7], in [8] and in [9] was inactive.

`CCC(=O)C(CC(C)N(C)C)(c1ccccc1)c1ccccc1` (centres undefined): the call in experiment [1], in experiment [2], in experiment [3], in experiment [4], in experiment [5] and in [6] was inactive. Moreover, the outcome in experiment [7], in experiment [8], in experiment [9] and in [10] was inactive.

With `CCCCCCCCCl`, the compound was called inactive in experiment [1], in [2], in experiment [3], in experiment [4], in experiment [5] and in [6]. Besides, the outcome in [7], in experiment [8] and in experiment [9] was inactive.

With `CC(=[OH+])/C=C(/C)[O-].CC(=[OH+])/C=C(/C)[O-].CC(=[OH+])/C=C(/C)[O-].[Fe]`, the compound was classed as inactive in experiment [1], in experiment [2], in experiment [3], in [4], in [5] and in experiment [6]. Further, the result in experiment [7], in [8] and in [9] was inactive.

Consider `CC(=O)OC(c1ccccc1)C(Cl)(Cl)Cl` (centres undefined), for which the result in experiment [1], in experiment [2], in [3], in experiment [4], in experiment [5] and in experiment [6] was inactive. Besides, the compound was classed as inactive in [7], in experiment [8] and in experiment [9].

Turning to `Oc1c(I)cc(I)cc1I`, the outcome in experiment [1], in experiment [2], in [4], in experiment [5] and in [7] was inactive. For the same compound, the AC50 in experiment [3] is 100 µM (active); in [6], 41.9 µM (active); in experiment [8], 125 µM (active); in [9] it was 100 µM (active).

Consider `CN(CCCC(=O)c1cccnc1)N=O`, for which the result in experiment [1], in [2], in experiment [3], in [4], in [5] and in experiment [6] was inactive. Besides, the compound was called inactive in experiment [7], in experiment [8], in [9] and in experiment [10].

With `CC(=O)[O][Hg][c]1ccccc1`, the call in experiment [1], in [3], in [4], in [5], in experiment [6] and in experiment [7] was inactive. Further, the call in experiment [8] and in [10] was inactive. In addition, the AC50 in experiment [2] was 3.71 µM (active); in experiment [9] it was 5.86 µM (active).

Consider `CCN(CC)C(=O)Cl`, for which the outcome in experiment [1], in experiment [2], in experiment [3], in [4], in experiment [5] and in experiment [6] was inactive. The result in experiment [7], in experiment [8], in experiment [9] and in [10] was inactive.

On to `Nc1cccc(Cl)c1`, for which the compound was classed as inactive in experiment [1], in [4], in experiment [5], in experiment [6], in experiment [7] and in experiment [9]. For the same compound, the outcome in [10] was inactive.

On to `CCOP(=S)(OCC)SCCS(=O)(=O)CC`, for which the result in experiment [1], in experiment [2], in experiment [3], in [4], in [5] and in experiment [6] was inactive. Also, the compound was called inactive in [8] and in [9].

For `Cn1sc(Cl)cc1=O`, the compound was classed as inactive in [1], in [2], in [4], in experiment [5], in [6] and in experiment [7]. The call in [8], in experiment [9] and in experiment [10] was inactive.

`N#CN=C(N)N`: the call in experiment [1], in experiment [3], in experiment [4], in [5], in experiment [6] and in [8] was inactive. In addition, the call in experiment [9] and in experiment [10] was inactive.

`O=C(OC1CCCCC1)c1ccccc1C(=O)OC1CCCCC1`: the AC50 in experiment [1] was 28.9 µM (active); in [6] it was 11.2 µM (active); in experiment [9] it was 23.5 µM (active). The compound was called inactive in experiment [2], in experiment [3], in [4], in experiment [5], in [8] and in experiment [10].

In the case of `CC(C)CCCCCCOC(=O)c1ccccc1C(=O)OCCCCCCC(C)C`, the result in [1], in experiment [2], in experiment [3], in [4], in [5] and in experiment [6] was inactive. The outcome in experiment [8], in experiment [9] and in experiment [10] was inactive.

For `CN(C)P(=O)(N(C)C)N(C)C`, the compound was called inactive in [1], in [3], in experiment [4], in experiment [5], in [6] and in [7]. Further, the compound was called inactive in experiment [8] and in [9].

With `Clc1ccc(COC(Cn2ccnc2)c2ccc(Cl)cc2Cl)cc1` (centres undefined), the outcome in [1], in [2], in experiment [4], in experiment [5], in experiment [8] and in [9] was inactive. In experiment [10], the result was inactive.

`CC(C)c1ccc(CO)cc1`: the compound was classed as inactive in [1], in experiment [3], in experiment [4], in experiment [5], in [6] and in [7]. Further, the compound was called inactive in [8] and in [9].

Take `[O-][Cl+2]([O-])O`: the result in experiment [1], in experiment [3], in [4], in [5], in [6] and in [8] was inactive. Also, the compound was classed as inactive in experiment [9] and in [10].
